# Reference: PubChem BioAssay (NCATS)
# Results filed as inconclusive are left out. Some of the results follow. Entries that show only a call come without a potency. Calls of active or inactive are those of the source. Unless noted, calls come from the whole dose curve; as a rule, active = well fitted curve in the direction sought with a large enough effect; inconclusive = small, poorly fitted or top-dose-only effect, or another doubt; inactive = no such curve, though single readings can be large; an effect the other way counts as inactive or inconclusive.
# Columns and labels:
# [1] = molecular target: Lethal(3)malignant brain tumor-like protein 1 (Homo sapiens) (UniProt Q9Y468); test: qHTS Assay for the Inhibitors of L3MBTL1: Hit Validation (AID 540279); conditions: L3MBTL1 methyl-lysine binding inhibition, biochemical qHTS; note: potency is the fitted concentration of half-maximal effect; nearly all actives have a fitted effect of over 70% in size
# Outline: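 L3MBTL1 (50 nM final) preformed 30 min with biotinylated H3(1-15)K9me1 peptide (75 nM), then compound 30 min at room temperature. Streptavidin donor and nickel chelate acceptor AlphaScreen beads (10 ug/mL each final) added for 30 min before read.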
# [2] = qHTS Assay for the Inhibitors of L3MBTL1: Hit Validationin AlphaScreen Counterscreen (AID 602224); conditions: signal inhibition; series mostly up to 57.1 µM
# Outline: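 Bead-bridging control using 1 nM b-His6 linking streptavidin donor and nickel chelate acceptor beads (10 ug/mL each, final). Compound exposure 15 min, then beads, 30 min dark incubation at room temperature before AlphaScreen reading.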
# [3] = molecular target: Mitogen-activated protein kinase 10 (Mus musculus) (UniProt Q61831); test: JNK3 AlphaScreen Assay (AID 530; active = well fitted curve in either direction with a large enough effect, not every such curve was filed as active;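 note: kinase came from lysate of stimulated human HepG2 cells; signal reports phosphorylation of biotinylated GST-cJun 1-79 at Ser73 with 10 µM ATP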); conditions: JNK3 lysate, c-Jun phosphorylation; series mostly up to 57.1 µM
# Outline: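 Pre-activated (IL-1β/TNFα) JNK3 in HepG2 lysates phosphorylates biotin-GST-cJun(1-79), 10 uM ATP; anti-phospho-cJun(Ser73) AlphaScreen read at room temperature, pH 7.6 Tris buffer. Compounds pre-incubated 15 min as titrations.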
# [4] = molecular target: Cytochrome P450 3A4 (Homo sapiens) (UniProt P08684); test: qHTS Assay for Activators of Cytochrome P450 3A4 (AID 885); conditions: recombinant CYP3A4, Luciferin-PPXE luminescence, 60 min; series mostly up to 57.1 µM; note: nearly all actives have a fitted effect of over 65% in size
# Outline: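 20nM CYP3A4 + 25uM Luciferin-PPXE (=KM), 200mM KPO4; cpd 10 min RT; NADPH regen, 60 min RT; stop w/ detection buffer, 20 min; luminescence. Normalized to 57 uM ketoconazole.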
# [5] = molecular target: DNA polymerase iota (Homo sapiens) (UniProt Q9UNA4); test: qHTS for Inhibitors of Polymerase Iota: Confirmatory Assay for Cherry-picked Compounds (AID 720496); conditions: Pol iota primer extension, TAMRA/BHQ fluorescence; note: potency is the fitted concentration of half-maximal effect
# Outline: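 Recombinant human Pol iota (10 nM) was preincubated with compound for 15 min at room temperature, then 50 nM final primer/template substrate was added; the substrate carried a TAMRA-labeled reporter strand and a BHQ-2-quenched template. Fluorescence was read at 0 and 10 min.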
# [6] = molecular target: DNA dC->dU-editing enzyme APOBEC-3G (Homo sapiens) (UniProt Q9HC16); test: qHTS for inhibitors of Vif-A3G interactions: Validation (AID 588379); conditions: Vif-A3G protein interaction assay; series mostly up to 46.1 µM
# Outline: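 HeLa cells stably expressing Vif and A3G-eYFP, 700 cells/well, incubated overnight at 37 deg C, then exposed to compound overnight at 37 deg C. Inhibition of Vif-mediated degradation read as increased yellow fluorescence (Ex 488/Em 500-530) by laser-scanning cytometry.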
# [7] = molecular target: Cytochrome P450 3A4 (Homo sapiens) (UniProt P08684); test: qHTS Assay for Inhibitors and Substrates of Cytochrome P450 3A4 (AID 884); conditions: recombinant CYP3A4, Luciferin-PPXE luminescence; series mostly up to 57.1 µM; note: potency is the fitted concentration of half-maximal effect; nearly all actives have a fitted effect of over 50% in size
# Outline: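 20 nM human CYP3A4 with 25 uM Luciferin-PPXE (at KM) in 200 mM KPO4, preincubated 10 min with compound; NADPH regeneration started a 60 min RT reaction. Luciferin detected by luminescence, normalized to 57 uM ketoconazole as full inhibition.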
# Chain of Lethal(3)malignant brain tumor-like protein 1 (Homo sapiens) (Q9Y468 whole entry, looked up): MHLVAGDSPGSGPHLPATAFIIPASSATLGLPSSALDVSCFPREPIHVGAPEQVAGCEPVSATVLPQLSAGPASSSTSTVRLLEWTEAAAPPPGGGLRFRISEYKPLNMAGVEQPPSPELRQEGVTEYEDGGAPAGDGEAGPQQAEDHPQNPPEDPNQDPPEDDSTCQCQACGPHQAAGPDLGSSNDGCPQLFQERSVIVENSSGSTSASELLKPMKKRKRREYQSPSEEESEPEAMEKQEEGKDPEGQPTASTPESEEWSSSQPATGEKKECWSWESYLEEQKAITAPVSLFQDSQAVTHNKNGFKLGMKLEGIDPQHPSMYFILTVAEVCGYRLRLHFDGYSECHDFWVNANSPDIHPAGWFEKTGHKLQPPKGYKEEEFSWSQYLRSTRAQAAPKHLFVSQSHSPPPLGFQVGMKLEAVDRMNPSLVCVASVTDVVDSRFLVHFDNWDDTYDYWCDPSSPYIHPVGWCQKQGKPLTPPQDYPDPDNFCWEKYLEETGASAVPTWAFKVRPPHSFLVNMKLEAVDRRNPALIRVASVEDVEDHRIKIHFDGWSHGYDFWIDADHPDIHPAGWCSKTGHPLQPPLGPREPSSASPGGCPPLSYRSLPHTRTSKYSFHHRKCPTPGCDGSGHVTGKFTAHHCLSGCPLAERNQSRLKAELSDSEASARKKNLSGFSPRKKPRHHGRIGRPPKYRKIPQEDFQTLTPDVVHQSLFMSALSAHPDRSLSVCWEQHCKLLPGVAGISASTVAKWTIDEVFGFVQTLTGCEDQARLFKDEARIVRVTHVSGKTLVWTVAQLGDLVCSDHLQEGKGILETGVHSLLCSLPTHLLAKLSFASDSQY
# Chain of Cytochrome P450 3A4 (Homo sapiens) (P08684 whole entry, looked up): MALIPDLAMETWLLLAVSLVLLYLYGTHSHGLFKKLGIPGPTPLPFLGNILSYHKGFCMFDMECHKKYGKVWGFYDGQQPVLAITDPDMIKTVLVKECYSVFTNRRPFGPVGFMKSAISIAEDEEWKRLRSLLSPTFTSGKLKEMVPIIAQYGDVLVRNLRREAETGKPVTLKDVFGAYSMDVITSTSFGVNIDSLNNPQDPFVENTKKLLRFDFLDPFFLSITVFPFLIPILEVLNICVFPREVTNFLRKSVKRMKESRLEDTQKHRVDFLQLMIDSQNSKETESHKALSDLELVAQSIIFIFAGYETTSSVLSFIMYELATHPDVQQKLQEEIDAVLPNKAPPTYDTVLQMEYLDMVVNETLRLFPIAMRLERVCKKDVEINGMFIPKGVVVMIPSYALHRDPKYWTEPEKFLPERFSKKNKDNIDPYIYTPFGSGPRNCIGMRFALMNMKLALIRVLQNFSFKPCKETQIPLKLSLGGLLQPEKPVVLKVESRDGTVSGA
# Chain of DNA dC->dU-editing enzyme APOBEC-3G (Homo sapiens) (Q9HC16 whole entry, looked up): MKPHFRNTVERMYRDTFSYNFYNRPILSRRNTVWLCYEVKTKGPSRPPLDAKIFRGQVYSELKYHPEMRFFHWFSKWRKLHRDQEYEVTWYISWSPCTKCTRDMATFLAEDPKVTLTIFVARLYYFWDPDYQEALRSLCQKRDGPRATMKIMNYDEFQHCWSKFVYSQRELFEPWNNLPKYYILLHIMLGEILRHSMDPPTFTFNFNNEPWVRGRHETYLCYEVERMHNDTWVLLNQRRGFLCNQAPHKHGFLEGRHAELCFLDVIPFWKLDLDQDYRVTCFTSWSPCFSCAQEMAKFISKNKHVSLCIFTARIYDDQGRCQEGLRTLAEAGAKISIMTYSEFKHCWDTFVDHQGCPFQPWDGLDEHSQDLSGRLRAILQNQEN
# Chain of DNA polymerase iota (Homo sapiens) (Q9UNA4 whole entry, looked up): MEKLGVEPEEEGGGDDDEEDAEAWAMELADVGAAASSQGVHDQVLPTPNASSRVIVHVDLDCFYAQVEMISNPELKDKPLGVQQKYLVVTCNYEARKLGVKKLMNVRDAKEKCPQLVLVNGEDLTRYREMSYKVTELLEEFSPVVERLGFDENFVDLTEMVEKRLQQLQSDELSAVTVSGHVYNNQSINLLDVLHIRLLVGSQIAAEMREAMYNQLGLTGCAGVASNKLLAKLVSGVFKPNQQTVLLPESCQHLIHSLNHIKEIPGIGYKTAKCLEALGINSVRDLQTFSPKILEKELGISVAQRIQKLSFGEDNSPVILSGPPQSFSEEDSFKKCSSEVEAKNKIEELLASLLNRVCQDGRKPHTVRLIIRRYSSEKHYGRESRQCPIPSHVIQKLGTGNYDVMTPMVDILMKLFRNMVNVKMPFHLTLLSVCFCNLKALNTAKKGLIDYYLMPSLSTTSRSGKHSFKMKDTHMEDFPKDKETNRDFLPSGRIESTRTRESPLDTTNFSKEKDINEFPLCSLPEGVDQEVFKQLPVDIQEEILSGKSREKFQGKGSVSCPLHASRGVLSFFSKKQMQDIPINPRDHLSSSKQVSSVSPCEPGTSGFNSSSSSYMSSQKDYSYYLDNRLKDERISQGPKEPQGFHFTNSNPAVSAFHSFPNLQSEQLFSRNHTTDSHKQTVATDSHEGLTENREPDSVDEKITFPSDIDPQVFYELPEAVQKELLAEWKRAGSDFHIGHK
smiles,measurement,setting,value
COc1cccc2c(C)c(C(=O)O)[nH]c12,Potency,[1],5.97 µM (active)
same,outcome,[2],inactive
CCN(C(=O)Cc1nc(N)n[nH]1)C1(C(=O)Nc2ccccc2)CCCCC1,Potency,[1],26.7 µM (active)
CNC(=O)[C@@H]1C[C@H]1[C@@H](NC(=O)CNC(=O)OCc1ccccc1)c1ccccc1,outcome,[3],inactive
same,Potency,[4],inactive
COC(=O)CNC(=O)[C@@]1(C)C=C[C@@H](Cc2ccccc2)N1C(C)=O,outcome,[3],inactive
same,Potency,[4],inactive
COC(=O)CCCCCN1C(=O)NC(CC2CC2)C(C(=O)OCc2ccccc2)=C1C (centres undefined),outcome,[3],inactive
same,Potency,[4],inactive
COC(=O)c1ccc(C(/C=C/[C@@H](C)C(=O)N(C)C)NC(=O)OCc2ccccc2)cc1 (some centres undefined),outcome,[3],inactive
same,Potency,[4],inactive
CCCCCCN(C(=O)CCCCCN1C(=O)NC(c2ccc(-c3ccccc3)cc2)C(C(=O)OCc2ccccc2)=C1C)C(C(=O)NCCCC)c1ccccc1 (centres undefined),outcome,[3],inactive
same,Potency,[4],inactive
CC(C)NC(=O)[C@H]1C[C@@H]1[C@H](NC(=O)OCc1ccccc1)c1ccccc1,outcome,[3],inactive
same,Potency,[4],inactive
COc1ccc(Cc2nnc(NC(=O)Cc3cccs3)s2)cc1,Potency,[1],1.19 µM (active)
same,Potency,[5],16.8 µM (active)
CC(C)(C)OC(=O)NCCCCCNC(=O)c1[nH]cnc1C(=O)Nc1nccs1,Potency,[1],7.52 µM (active)
same,outcome,[2],inactive
COC(=O)CNC(=O)C1(CC(C)C)C=CCN1C(=O)c1ccccc1 (centres undefined),outcome,[3],inactive
same,Potency,[4],inactive
COC(=O)N1CC=CC1(C)C(=O)NCc1ccc(C)o1 (centres undefined),outcome,[3],inactive
same,Potency,[4],inactive
Oc1ccc(N=Nc2nccs2)c(O)c1,Potency,[1],16.8 µM (active)
same,outcome,[2],inactive
COCCNC(=O)[C@@]1(Cc2ccccc2)C=C[C@@H](C)N1C(C)=O,outcome,[3],inactive
same,Potency,[4],inactive
CC(=O)N1[C@H](C)C=C[C@]1(Cc1ccccc1)C(=O)NCc1ccccn1,outcome,[3],inactive
same,Potency,[4],inactive
CCCCCCN(C(=O)CCCCCN1C(=O)NC(c2ccc(-c3ccccc3)cc2)C(C(=O)OCc2ccccc2)=C1C)C(C(=O)NCCCC)c1ccccn1 (centres undefined),outcome,[3],inactive
same,Potency,[4],inactive
CC(C)CC1(C(=O)NCc2ccccn2)C=CCN1C(=O)c1ccccc1 (centres undefined),outcome,[3],inactive
same,Potency,[4],inactive
COc1ccc(-c2coc3ccc(OC4OC(COC(C)=O)C(OC(C)=O)C(OC(C)=O)C4OC(C)=O)cc3c2=O)cc1 (centres undefined),Potency,[6],inactive
C[C@H]1[C@H](C)CC[C@]2(C(=O)O)CC[C@]3(C)C(=CCC4[C@@]5(C)CC[C@H](O)C(C)(C)[C@@H]5CC[C@]43C)[C@H]12 (some centres undefined),Potency,[6],inactive
CC1=CC(=O)C2=C(C)CCC3C(C)C(=O)OC3C12 (centres undefined),Potency,[6],inactive
Cc1cccc(-c2cc(=O)c3cc(C)ccc3o2)c1,Potency,[7],3.98 µM (active)
same,Potency,[4],inactive
same,Potency,[6],inactive
